Screens (PubChem BioAssay)
Most compounds without a hit are left out; they make up all but 4% or so of the library.
NALP3 yeast inh = blocks the NALP3 inflammasome reconstituted in yeast; Yeast reconstituted NLRP3/ASC/caspase-1, beta-gal luminescence, 24 h; inhibition, % at 10 µM; hit rate 0.39% among 330,000; AID 2825;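 active = inhibition of 50% or more; inactive = inhibition below 50%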;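 note: plate controls were induced DMSO wells for no effect and uninduced yeast grown without galactose for full effect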
NALP1 inh = NALP1 inhibition. S. cerevisiae NALP1/ASC/caspase-1 growth, X-gal OD620, 72 h. inhibition, % at 10 µM. hit rate 0.61% among 280,000. AID 2071; in the data active = inhibition mostly above about 24%, no sharp cut-off; inactive = mostly below about 32%
tim10-1 inh = tim10-1 yeast growth inhibition. S. cerevisiae tim10-1 ts strain growth, BacTiter-Glo, 24 h. inhibition, % at 20 µM. hit rate 2.2% among 330,000;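 active = inhibition of at least 40%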;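 note: mutant grown at 25 °C; 0% = DMSO wells with yeast and 100% = wells holding no yeast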
tim23-1 inh = tim23-1 yeast growth inhibition; S. cerevisiae tim23-1 growth, BacTiter-Glo luminescence, 24 h; inhibition, % at 20 µM; hit rate 1.3% among 330,000;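 active = growth inhibition of the mutant yeast at or above 50%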;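 note: temperature-sensitive mutant grown at 25 °C; plate controls were DMSO-treated mutant yeast for no effect and medium wells lacking yeast for full effect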
TIM10 inh = TIM10 yeast growth inhibition | hit rate 1.4% among 330,000 | AID 463195 | inhibition, % at 10 µM | S. cerevisiae TIM10 strain growth, BacTiter-Glo luminescence, 24 h;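 active = inhibition of 40% or more at the single tested concentration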;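 note: wild-type TIM10 isogenic control strain grown at permissive 25 °C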
Starred values were filed as active, the others as inactive; · = no result given.

SMILES	NALP3 yeast inh	NALP1 inh	tim10-1 inh	tim23-1 inh	TIM10 inh
Cc1ccc(C(C)(C)C)c(SCC(=O)Nc2nnc(C)s2)c1	8	-12	-3	-9	-2
O=C(NCCO)c1ccc(Oc2ccc(C(F)(F)F)cc2[N+](=O)[O-])cc1	-10	-10	0	5	0
Cc1ccccc1OCC(=O)NCC(=O)N/N=C/c1ccc(Br)o1	11	32	12	15	14
CC1CCc2nc(NC(=O)C3CCCO3)sc2C1 (centres undefined)	11	33*	13	22	9
COc1ccc(S(=O)(=O)NCC(=O)NCc2cc(=O)n(C)c(=O)n2C)cc1	2	8	-4	-9	-5
CCC(=O)N1CCN(c2ccc(NC(=O)c3ccc(N4CCOCC4)c([N+](=O)[O-])c3)cc2)CC1	25	38*	-2	14	3
C=CCN1C(=O)c2ccc(C(=O)N3CCC(C(N)=O)CC3)cc2C1=O	8	-4	5	8	-2
COc1ccc(CNC(=O)C2CCCN(Cc3nc(-c4cccc(C)c4)oc3C)C2)cc1 (centres undefined)	16	28*	11	12	-9
OC1COC(O)C(O)C1O (centres undefined)	-8	·	0	6	-2
CCN(CC)c1ccc(NC(=O)c2cccc(C)c2OC)c(C)c1	18	29*	25	16	9
O=C(c1ccc(COCC(F)(F)F)o1)N1CCCC1	10	1	7	-3	-3
O=C(Nc1nnc(C2CC2)o1)c1ccc(S(=O)(=O)N2CCCCC2)cc1	5	-4	24	20	9
O=C1C=C(/C=C/c2ccccc2)C[C@@H](c2ccc(F)cc2)C1	9	·	-16	34	1
COc1ccc(CNCc2cc(Cl)ccc2O)cc1	3	·	24	9	-3
O=C(OCC1OC(n2cc(Br)c(=O)[nH]c2=O)C(Br)C1O)c1ccccc1 (centres undefined)	7	8	-11	-1	5
COc1ccc(S(=O)(=O)NCC2CCCN(C(=O)CCSC)C2)cc1 (centres undefined)	16	4	3	14	-8
COc1ccccc1C(=O)NCCC(=O)NC1CCC(C)CC1 (centres undefined)	-12	·	17	20	6
O=c1c2ccccc2n(Cc2cccc(F)c2)c(=O)n1C1CCCC1	10	-11	35	33	25
COC(c1ccccc1)c1nnc(CCC(=O)N(C)CCc2ccccc2)o1 (centres undefined)	5	30*	20	11	-4
Cc1onc(-c2ccccc2)c1C(=O)NC1CC1	21	·	4	-3	1
CC(Cc1ccccc1)NC(=O)c1cc([N+](=O)[O-])ccc1Cl (centres undefined)	17	36*	3	14	-16
C/C(=N\NC(=O)CNc1cccc(C(F)(F)F)c1)c1ccc(Br)cc1	11	-9	27	12	12
CC(C)(CNC(=O)c1ccc(-c2ccccc2Cl)o1)N1CCOCC1	29	·	15	2	8
O=C(CCC(=O)c1ccc[nH]1)c1ccc(Cl)cc1	9	27*	4	-1	-4
Cc1ccc(C2(C)NC(=O)N(Cc3c(C)noc3C)C2=O)cc1 (centres undefined)	5	19*	12	8	1
SMILES	NALP3 yeast inh	NALP1 inh	tim10-1 inh	tim23-1 inh	TIM10 inh
O=C(COC(=O)c1ccccc1C(=O)c1ccc(Cl)c([N+](=O)[O-])c1)NC1CCCCCC1	-3	36*	28	14	29
Cn1cnc([N+](=O)[O-])c1S(=O)(=O)c1cccc(Cl)c1	-28	66*	15	29	18
O=C(NC(=S)Nc1ccc(N2CCOCC2)cc1)c1ccccc1	32	-1	28	-1	6
CCCn1c(SCC(=O)Nc2nnc(CC)s2)nnc1-c1ccncc1	7	30*	-7	10	-2
CC(C)(C)c1ccccc1NC(=O)CN1C(=O)NC(Cc2ccccc2)C1=O (centres undefined)	35	·	23	12	3
COc1cn(-c2ccccc2)nc1C(=O)Nc1ccc(C)cc1Cl	31	-1	12	8	0
Brc1ccc(/C=N/Nc2ncnc3c2cnn3Cc2ccccc2)cc1	13	30*	0	-8	21
CC1(C)CC(=O)C2=C(C1)Nc1ccccc1NC2c1nc2ccccc2[nH]1 (centres undefined)	10	39*	-2	-6	1
CCc1ccc(NC(=O)c2cc(Br)ccc2Br)cc1	-2	42*	2	17	9
CSc1ccc(CNC(=O)C2CCC(=O)N(CCc3cccc(F)c3)C2)cc1 (centres undefined)	14	5	-15	1	1
O=C(NCCCN1CCCC1=O)C1CCC(CNS(=O)(=O)c2ccc(Cl)cc2)CC1 (centres undefined)	21	0	10	9	9
Cn1c(O)c(N=NC(=O)CNC(=O)/C=C/c2ccccc2)c2ccccc21	-3	37*	32	19	5
N#CC12CCCCC1CC1CCCCC1(C#N)N2Cc1ccccn1 (centres undefined)	13	38*	12	-2	-8
CCc1cc(=O)oc2cc(OC(C)=O)cc(OC(C)=O)c12	10	27*	9	-3	-3
CCOc1ccc(CN2CCN(CC(O)Cn3c4ccccc4c4ccccc43)CC2)cc1 (centres undefined)	39	77*	-64	-23	-38
Cc1cc(C(=O)N/N=C/c2ccc(N(C)C)o2)cs1	6	31*	-9	-7	-5
O=C(NC1CCCCC1)N1CCN(C(c2ccccc2)c2ccccc2)CC1	15	41*	38	23	15
CC(=O)c1c(C)[nH]c(C(=O)CSc2nnc(CN3CCCCCC3=O)n2-c2ccccn2)c1C	12	42*	11	12	15
COc1ccc(OC)c(/C=C/C(=O)N2CCN(S(=O)(=O)c3ccc(C)cc3C)CC2)c1	11	·	11	29	15
O=C(NCc1cccc(Cl)c1)C1CCCO1 (centres undefined)	8	32*	8	-5	-4
Cn1c(-c2nonc2N)nc2ccccc21	14	29*	8	11	8
Cc1cc(S(=O)(=O)Nc2ccc(C(=O)NCC(c3ccccc3)N(C)C)cc2)ccc1F (centres undefined)	8	29*	-8	2	-9
COc1cccc(C(=O)/C=C/c2ccc(SC)cc2)c1	24	-6	29	31	12
CCCCN(CCCC)S(=O)(=O)c1ccc(NC(=O)CN2CCOCC2)cc1	16	41*	27	20	8
COC(=O)CSc1nnc(CNS(=O)(=O)c2ccc(C)cc2)n1C	15	36*	0	4	6
CC1(C)CC2(CCCN3C(=O)CSC32)CCS1 (centres undefined)	10	38*	-5	0	-14
COc1ccc(N2CC(C(=O)OCC(=O)c3ccc(C)cc3)CC2=O)cc1 (centres undefined)	1	27*	28	12	11
